In PubChem BioAssay (NCI):
About 83,000 compounds went through this panel and 20% of them were active in at least one assay; those are over-represented in the sample as a whole.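 Assay: single dose, 48 h. Readout: percent growth (0 = no net growth; negative = cell death). Active: <10.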 Activity calls are given as the source filed them.

Legend:
Assay in all cases: NCI-60 one-dose screen, 48 h (100 = growth as untreated, 0 = no growth, -100 = all killed)
Details in all cases: 10 µM unless noted
DU-145 prostate = test system: DU-145 prostate
K-562 leukemia = test system: K-562 leukemia
MALME-3M melanoma = test system: MALME-3M melanoma
MDA-MB-231 breast = test system: MDA-MB-231 breast
RXF 393 renal = test system: RXF 393 renal
SF-268 CNS = test system: SF-268 CNS
SF-295 CNS = test system: SF-295 CNS
SF-539 CNS = test system: SF-539 CNS
UACC-257 melanoma = test system: UACC-257 melanoma
M14 melanoma = test system: M14 melanoma
HCT-15 colon = test system: HCT-15 colon
HT29 colon = test system: HT29 colon
SNB-75 CNS = test system: SNB-75 CNS
SNB-19 CNS = test system: SNB-19 CNS
U251 CNS = test system: U251 CNS
PC-3 prostate = test system: PC-3 prostate
SK-MEL-5 melanoma = test system: SK-MEL-5 melanoma
UACC-62 melanoma = test system: UACC-62 melanoma
LOX IMVI melanoma = test system: LOX IMVI melanoma
SK-MEL-28 melanoma = test system: SK-MEL-28 melanoma

Measured: growth

O=C1/C(=C\c2cccn2Cc2ccccc2)c2ccccc2N1c1c(Cl)cccc1Cl
active: HCT-15 colon 4.9% | SK-MEL-5 melanoma -5.28%
inactive: DU-145 prostate 95.2% | K-562 leukemia 87.6% | MALME-3M melanoma 54% | MDA-MB-231 breast 28.9% | RXF 393 renal 68% | SF-268 CNS 80.6% | SF-295 CNS 77.5% | SF-539 CNS 95.4% | UACC-257 melanoma 87.2% | M14 melanoma 77% | HT29 colon 52.4% | SNB-75 CNS 59.1% | SNB-19 CNS 79.7% | U251 CNS 74.8% | PC-3 prostate 51.4% | UACC-62 melanoma 42% | LOX IMVI melanoma 88.8% | SK-MEL-28 melanoma 98.4%

CC[C@@](C)(NC(=O)[C@H](C)NC(=O)CCNC(=O)C(C)(C)NC(=O)[C@H](C)NC(=O)[C@@H]1CCCN1C(=O)[C@@](C)(CC)NC(=O)[C@H](Cc1ccccc1)NC(=O)C1CCCN1C(=O)C(C)(C)NC(=O)C1CCCN1C(=O)C(C)(C)NC(C)=O)C(=O)NCCC(=O)N[C@@H](CC(C)C)C(=O)NC(C)(C)C(=O)NCCC(=O)N[C@@H](CC(C)C)C(=O)NC(C)(C)C(=O)NC(C)(C)C(=O)N[C@@H](CC(C)C)C(=O)NCCC(=O)NCO (stereo not given in full)
active: DU-145 prostate -100% | K-562 leukemia -60.9% | MALME-3M melanoma -84.9% | MDA-MB-231 breast -88.5% | RXF 393 renal -97.5% | SF-268 CNS -96.8% | SF-295 CNS -98.6% | SF-539 CNS -90% | UACC-257 melanoma -95.2% | M14 melanoma -88.6% | HCT-15 colon -99.4% | HT29 colon -70.8% | SNB-75 CNS -96.4% | SNB-19 CNS -87.2% | U251 CNS -99.1% | PC-3 prostate -94.6% | SK-MEL-5 melanoma -100% | UACC-62 melanoma -75.3% | LOX IMVI melanoma -100% | SK-MEL-28 melanoma -84.1%

O=C1Cc2c(sc3c(F)cccc23)C(c2ccccc2[N+](=O)[O-])N1 (stereo not given)
inactive: DU-145 prostate 107% | K-562 leukemia 97.1% | MALME-3M melanoma 94.5% | MDA-MB-231 breast 84.9% | RXF 393 renal 125% | SF-268 CNS 93.8% | SF-295 CNS 101% | SF-539 CNS 89.4% | UACC-257 melanoma 120% | M14 melanoma 101% | HCT-15 colon 110% | HT29 colon 112% | SNB-75 CNS 90% | SNB-19 CNS 100% | U251 CNS 85.2% | PC-3 prostate 100% | SK-MEL-5 melanoma 97.3% | UACC-62 melanoma 87.2% | LOX IMVI melanoma 97.7% | SK-MEL-28 melanoma 120%

C[C@@H]1C[C@H]2C(=O)O[C@@H](C)[C@H](NC(=O)[C@H](Cc3cc(F)cc(F)c3)NC(=O)Nc3ccc(C4CC4)cc3F)C(=O)N3CCC[C@H]3C(=O)N3CCCC[C@H]3C(=O)N[C@@H](C)C(=O)N2C1
active: MDA-MB-231 breast -14.4% | RXF 393 renal -1.09% | SF-295 CNS -1.67% | UACC-257 melanoma 6.5% | HCT-15 colon 6.12% | SNB-75 CNS 6.49% | SK-MEL-5 melanoma -47.6% | UACC-62 melanoma 3.87%
inactive: DU-145 prostate 21.8% | K-562 leukemia 17.5% | MALME-3M melanoma 18.5% | SF-268 CNS 22.5% | SF-539 CNS 24.7% | M14 melanoma 10.7% | HT29 colon 10.5% | SNB-19 CNS 15.8% | U251 CNS 20.3% | PC-3 prostate 12% | LOX IMVI melanoma 19.2% | SK-MEL-28 melanoma 18.3%

O=S(=O)(/N=c1/n(-c2ccccc2)nc2n1CCN2C1=NCCN1)c1ccc(-c2ccccc2)cc1
inactive: DU-145 prostate 108% | K-562 leukemia 88.6% | MALME-3M melanoma 112% | MDA-MB-231 breast 86.2% | RXF 393 renal 87.9% | SF-268 CNS 91.7% | SF-295 CNS 97.7% | SF-539 CNS 93.1% | UACC-257 melanoma 103% | M14 melanoma 106% | HCT-15 colon 99.4% | HT29 colon 100% | SNB-75 CNS 85% | SNB-19 CNS 97.1% | U251 CNS 92.7% | PC-3 prostate 93.8% | SK-MEL-5 melanoma 90.6% | UACC-62 melanoma 109% | LOX IMVI melanoma 93% | SK-MEL-28 melanoma 105%

COc1ncc(-c2ccc3nccc(C#CCCCCC(=O)O)c3c2)cc1NS(=O)(=O)c1ccc(F)cc1F
inactive: DU-145 prostate 40.9% | K-562 leukemia 78.6% | MDA-MB-231 breast 41.9% | SF-268 CNS 36.5% | M14 melanoma 13.9% | HCT-15 colon 27.7% | HT29 colon 16.1% | SNB-19 CNS 31.1% | U251 CNS 31.6% | PC-3 prostate 19.8% | SK-MEL-5 melanoma 10.3% | LOX IMVI melanoma 28.2%
active: MALME-3M melanoma -21.4% | RXF 393 renal -20% | SF-295 CNS 6.94% | SF-539 CNS -9.14% | UACC-257 melanoma -2.67% | SNB-75 CNS -12.5% | UACC-62 melanoma -12.6% | SK-MEL-28 melanoma 7.69%
